We go through 30 compounds from PubChem BioAssay.

Sequence of E3 ubiquitin-protein ligase XIAP (Homo sapiens) (P98170 whole entry, looked up): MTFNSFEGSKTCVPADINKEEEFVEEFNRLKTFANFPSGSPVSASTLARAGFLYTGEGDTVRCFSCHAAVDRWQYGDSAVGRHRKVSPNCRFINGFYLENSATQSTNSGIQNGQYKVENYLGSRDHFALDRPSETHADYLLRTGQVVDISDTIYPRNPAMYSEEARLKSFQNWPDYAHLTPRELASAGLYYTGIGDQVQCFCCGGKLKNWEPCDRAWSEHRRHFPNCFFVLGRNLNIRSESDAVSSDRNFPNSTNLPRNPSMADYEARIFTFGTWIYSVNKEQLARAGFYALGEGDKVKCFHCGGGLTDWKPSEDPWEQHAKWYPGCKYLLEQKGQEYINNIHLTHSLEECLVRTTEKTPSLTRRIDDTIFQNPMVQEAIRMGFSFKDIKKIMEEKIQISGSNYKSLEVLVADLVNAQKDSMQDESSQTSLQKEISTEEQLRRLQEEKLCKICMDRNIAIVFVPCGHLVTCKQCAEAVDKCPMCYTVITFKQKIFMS

This test concerns the target E3 ubiquitin-protein ligase XIAP (Homo sapiens) (UniProt P98170). In words: XIAP binders, primary screen, biophysical, small-molecule microarray, fluorescence 635 nm (AID 1181).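 Further: score merges 667 nm emission and signal to noise over triplicate slides.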 To be noted: small-molecule microarray binding, higher = more signal.
Compound `COc1cc2c(cc1O)C(C1CC1)N(Cc1cccc(OC(F)(F)F)c1)CC2` (stereo not given) had a composite z-score of 0.0674.
The value for `C=CC[C@]1(C(=O)N2CCOCC2)COC(c2ccc(OCCCO)cc2)=N1` was 0.0055; that for `C=CC[C@]1(C(=O)N2CCCCC2)N=C(c2ccc(OCCCO)cc2)O[C@H]1c1ccccc1CN=[N+]=[N-]` was 0.354.
`COc1ccc(CCNC(=O)[C@@]2(Sc3ccc(C)cc3)CC(=O)N(Cc3ccccc3C(F)(F)F)[C@@H]2c2ccc(CO)cc2I)cc1` returned a composite z-score of 0.1.
In the case of `O=C1N(CCS(=O)(=O)c2ccccc2)c2ccccc2[C@H]2OC(c3ccc(OCCCO)cc3)=N[C@@]12Cc1ccccc1`, the composite z-score came to 0.211.
The value for `CCCCC[C@H]1OC[C@@]23C=C(Br)[C@@H](CC12)[C@@]1(CO1)C3=O` (stereo not given in full) was 0.144; that for `COC(=O)[C@@]1(Cc2ccc(OC)cc2)[C@H]2c3cc(C(=O)N(C)C)n(Cc4ccc(OC(F)(F)F)cc4)c3C[C@H]2CN1C(=O)c1ccccc1` was 0.422; that for `CCC#CCN(Cc1ccccc1Br)[C@H](/C=C/C1CC1)[C@@H](O)Cc1ccccc1` was -0.144.
Regarding `CC[C@@H]1O[Si](C(C)C)(C(C)C)c2c1cc(-c1cc(C)c(OC)c(C)c1)nc2-c1ccc(Oc2ccccc2)cc1`, the composite z-score stood at 0.113.
For `CCCNC(=O)[C@@]1(C)c2ccccc2C(=O)N(c2ccc(C)cn2)[C@H]1c1ccc(CO)cc1` the value was -0.127; for `[N-]=[N+]=Nc1ccccc1[C@@H]1OC(c2ccc(OCCCO)cc2)=N[C@]1(Cc1ccccc1)C(=O)N1CCCCC1`, 0.0512; for `COc1ccc([Si](C)(C)[C@@H]2[C@@H](CCO)O[C@]3(C(=O)N(Cc4ccccc4)c4ccc(N5C(=O)c6cccc7cccc5c67)cc43)[C@H]2C)cc1`, -0.152.
As to `COc1cccc(C)c1NC(=O)O[C@H]1[C@H](OC(=O)Nc2ccc3c(c2)OCO3)[C@@H](OC(=O)Nc2ccc3c(c2)OCO3)[C@@H](OC)O[C@@H]1CO`, the composite z-score came to 0.196.
For the compound `Cc1cc(C)c(C(O)C2C=CC3C(=O)N(c4ccccc4)C(=O)C3N2Nc2ccccc2F)c(C)c1` (stereo not given), the composite z-score came to 0.127.
The value for `CCCC1(C(=O)OC)C=C2C(=C(C)C(=O)C2C)CN1` (stereo not given) was 0.258; that for `O=C(NCCN1CCOCC1)[C@@H]1c2ccccc2C(=O)N(Cc2ccccc2Cl)[C@H]1c1ccc(CO)cc1` was 0.0178; that for `C=C(/C(=C/C[C@H](OC(C)=O)c1ccc(CO)o1)c1cnc2ccccc2c1)C(C)C` was -0.0095.
The value for `CCOC(=O)C[C@H]1[C@H](OC(=O)Cc2ccc3c(c2)OCO3)[C@@H](NC(=O)c2ccc3ccccc3n2)c2cc(OCCCO)ccc2N1C(=O)c1ccc2ccccc2n1` was -0.0773; that for `[N-]=[N+]=Nc1ccccc1C[C@]1(C(=O)NCCN2CCOCC2)COC(c2ccc(OCCCO)cc2)=N1` was -0.237.
`COc1ccc(CCNC(=O)[C@@H]2c3ccccc3C(=O)N(C3CCCCC3)[C@H]2c2ccc(CO)cc2)cc1` had a composite z-score of -0.0349.
As for `COCCOC(=O)N1C(=O)[C@@]2(c3ccccc31)[C@H](C(=O)NC[C@H](O)c1ccccc1)[C@H]1C(=O)O[C@H](c3ccccc3)[C@H](c3ccccc3)N1[C@@H]2c1ccc(O)cc1`, the composite z-score is -0.103.
As for `COC(=O)[C@]1(CCS(=O)(=O)c2ccccc2)N=C(c2ccc(OCCCO)cc2)O[C@@H]1c1ccccc1N=[N+]=[N-]`, the composite z-score was -0.0502.
The compound `CC(C)C(CO)N1C(=O)[C@@H]2C3C(=O)OCCC/C=C\[C@H]3OC23C=CCN(c2ccc4ccccc4c2)C(=O)[C@@H]13` (stereo not given in full) gave a composite z-score of 0.683.
The value for `CN1C2C=C(CCCO)C(C3C(=O)N(C(N)=O)C(=O)C32)C1C1CC1` (stereo not given) was 0.0361; that for `NCCCCCNC(=O)[C@@H]1C[C@@H]2C(=O)N[C@@H](CCCCN)C(=O)N2[C@@H]1c1ccc(O)cc1` was 0.554.
The value for `CCCCCC1=C2CNC(C)(C(=O)OC)C=C2C(C)C1=O` (stereo not given) was 0.152; that for `COc1ccc(CCNC(=O)[C@@]2(c3ccc([N+](=O)[O-])cc3)CC(=O)N(C3CCCCC3)[C@@H]2c2ccc(CO)cc2)cc1` was -0.0333.
For `COCCOC(=O)N1C(=O)[C@@]2(c3cc(C#CCC(C(=O)OC)C(=O)OC)ccc31)[C@H](c1ccc(OCCO)cc1)N1[C@H](c3ccccc3)[C@H](c3ccccc3)OC(=O)[C@H]1[C@@H]2C(=O)N1CCc2cc(OC)c(OC)cc2C1` the value was 0.112; for `O=C(c1ccccc1)N1C(=O)[C@]2(Cc3ccccc31)N=C(c1ccc(OCCCO)cc1)O[C@@H]2c1ccccc1`, 0.233; for `COc1ccc([Si](C)(C)[C@@H]2[C@@H](CCO)O[C@]3(C(=O)N(Cc4ccccc4)c4ccc(N5CCOC5=O)cc43)[C@H]2C)cc1`, 0.0605.
